# From PubChem BioAssay (EPA / NIEHS)
# Where “and” joins values, the source holds several entries; their conditions need not be identical. Identical values can stand only once. Records with an inconclusive call do not appear. Calls of active or inactive are those of the source. The calls were made as follows, unless noted: active = hit-call score of the fitted dose curve at least 0.9, where 1 is the maximum; inconclusive = response in the unintended direction; inactive = score below 0.9.
# How the values were obtained:
# [1] = CCTE_Shafer_MEA_dev_firing_rate_mean: CCTE's Neural Network Formation Assay for Mean Firing Rate, Shafer Lab (AID 2284031; active = hit-call score of the fitted dose curve at least 0.9, where 1 is the maximum; inactive = score below 0.9;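 as to AC50: curve fitted for loss of firing so AC50 reflects decreased mean firing rate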)
# How it was run: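 Rat primary cortical neurons were seeded on multielectrode arrays and treated from plating through day 12, with redosing at each feed. Spontaneous spiking was recorded four times; mean firing rate AUC was fitted downward against DMSO.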
# [2] = CCTE_Shafer_MEA_dev_per_burst_spike_percent: CCTE's Neural Network Formation Assay for Percent of Spikes in a Burst, Shafer Lab (AID 2284032; active = hit-call score of the fitted dose curve at least 0.9, where 1 is the maximum; inactive = score below 0.9;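 as to AC50: fitted as a decrease in burst spike percentage below DMSO baseline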)
# How it was run: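 Rat primary cortical neurons on 16-electrode MEA wells, dosed from plating day 0 for 12 days with renewal on DIV 5 and 9; spikes-in-bursts percentage averaged over bursting electrodes, collapsed as AUC across days 5, 7, 9, 12; loss direction versus DMSO.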
# [3] = CCTE_Shafer_MEA_dev_active_electrodes_number: CCTE's Neural Network Formation Assay for Number of Active Electrodes, Shafer Lab (AID 2284040);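 as to AC50: potency for loss of active electrodes versus DMSO so lower counts are hits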
# How it was run: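 Primary rat cortical neurons on 16-electrode MEA wells, exposed from day 0 through day 12 with compound renewed at DIV 5 and 9 feeds. Active electrodes (mean firing ≥5 spikes/min) counted at DIV 5, 7, 9, 12; trapezoidal AUC across days, loss-of-signal versus DMSO.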
# [4] = molecular target: Estrogen receptor (Homo sapiens) (UniProt P03372); experiment: CCTE_Deisenroth_AIME_384WELL_LUC_Active: CCTE's 384-well Estrogen Receptor Transactivation Assay with AIME metabolic competence (ERTA luciferase; metabolism positive), Deisenroth Lab (AID 2284030)
# Chain of Estrogen receptor (Homo sapiens) (P03372 whole entry, looked up): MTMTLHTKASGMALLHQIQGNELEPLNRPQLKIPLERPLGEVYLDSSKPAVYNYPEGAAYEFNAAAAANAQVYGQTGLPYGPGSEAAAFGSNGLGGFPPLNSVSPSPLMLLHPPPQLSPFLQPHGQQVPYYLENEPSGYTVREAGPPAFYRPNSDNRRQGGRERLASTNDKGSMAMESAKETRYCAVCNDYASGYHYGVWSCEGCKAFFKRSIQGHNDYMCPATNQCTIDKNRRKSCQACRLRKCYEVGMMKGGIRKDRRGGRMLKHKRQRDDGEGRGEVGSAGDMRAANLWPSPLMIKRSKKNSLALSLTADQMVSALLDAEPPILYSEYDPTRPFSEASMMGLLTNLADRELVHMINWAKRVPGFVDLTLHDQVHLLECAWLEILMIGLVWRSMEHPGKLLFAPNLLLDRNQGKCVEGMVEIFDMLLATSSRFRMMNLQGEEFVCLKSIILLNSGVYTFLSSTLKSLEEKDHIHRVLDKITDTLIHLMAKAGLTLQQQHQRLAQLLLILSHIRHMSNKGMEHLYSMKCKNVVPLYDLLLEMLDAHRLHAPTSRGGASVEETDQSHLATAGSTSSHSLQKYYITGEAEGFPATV
# How it was run: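 Readout: bioluminescent luciferase induction in VM7Luc4E2 cells 24 hour after receiving medium from a 2 h rat hepatic S9 (induced, alginate microsphere) metabolism step. Concentrations 0.002 - 200 uM; activity scaled to 17beta-estradiol positive control.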
# [5] = molecular target: Estrogen receptor (Homo sapiens) (UniProt P03372); experiment: CCTE_Deisenroth_AIME_384WELL_LUC_Inactive: CCTE's 384-well Estrogen Receptor Transactivation Assay without AIME metabolic competence (ERTA luciferase; metabolism negative), Deisenroth Lab (AID 2284038);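 also: hits raise estrogen receptor luciferase signal so potencies reflect agonists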
# How it was run: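 Metabolism-negative mode: chemicals (10-point, 0.002–200 uM) held 2 h with alginate-water microspheres, then conditioned medium applied to VM7Luc4E2 cells for 24 h. Luciferase induction referenced to 17beta-estradiol.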
# [6] = CCTE_Deisenroth_AIME_384WELL_CTox_Active: Cytotoxicity Assessment (CTOX) in CCTE's 384-well Estrogen Receptor Transactivation Assay with AIME metabolic competence (metabolism positive), Deisenroth Lab (AID 2284037);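 also: activity means signal loss indicating cell death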
# How it was run: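 VM7Luc4E2 breast cells received medium pre-incubated 2 h with chemical over alginate microspheres holding induced male Sprague Dawley rat liver S9; viability read 24 h later by protease-substrate fluorescence. Loss of signal, bidirectional fit, 0.002–200 uM.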
# [7] = CCTE_Deisenroth_AIME_384WELL_CTox_Inactive: Cytotoxicity Assessment (CTOX) in CCTE's 384-well Estrogen Receptor Transactivation Assay without AIME metabolic competence (metabolism negative), Deisenroth Lab (AID 2284039);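 also: cell viability via live-cell protease substrate cleaved to fluorescent probe; cells exposed 24 h to medium preincubated 2 h with alginate-water beads without S9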
# How it was run: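 VM7Luc4E2 human breast cells received conditioned medium from a 2 h incubation of chemical with alginate-water microspheres (no S9), then were exposed 24 h. Viability was read as protease-substrate cleavage to a fluorescent probe; loss of signal was fitted bidirectionally over 0.002–200 uM.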
# [8] = molecular target: Estrogen receptor (Homo sapiens) (UniProt P03372); experiment: CCTE_Deisenroth_AIME_384WELL_LUC_Shift: CCTE's 384-well Estrogen Receptor Transactivation Assay with AIME metabolic competence data shift (ERTA luciferase; difference in metabolism positive and negative), Deisenroth Lab (AID 2284041; active = hit-call score of the fitted dose curve at least 0.9, where 1 is the maximum; inactive = score below 0.9;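 also: shift is response with S9 minus without S9 so positive means metabolism raised ER signal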)
# How it was run: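 Here, parent compounds undergo 2 h phase I metabolism by PB/BNF-induced rat S9 before 24 h transactivation in VM7Luc4E2 cells; the curve models S9-positive minus S9-negative response over a 10-point series.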
# [9] = CCTE_Deisenroth_AIME_96WELL_CTox_Active: Cytotoxicity Assessment (CTOX) in CCTE's 96-well Estrogen Receptor Transactivation Assay with AIME metabolic competence (metabolism positive), Deisenroth Lab (AID 2284028)
# How it was run: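 Chemicals (0.002–200 uM) were first incubated 2 h with alginate-immobilized phenobarbital/beta-naphthoflavone-induced male rat liver S9; conditioned medium then went onto VM7Luc4E2 cells for 24 h, with viability read by protease-substrate fluorescence, fitted bidirectionally.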
# [10] = CCTE_Deisenroth_AIME_96WELL_CTox_Inactive: Cytotoxicity Assessment (CTOX) in CCTE's 96-well Estrogen Receptor Transactivation Assay without AIME metabolic competence (metabolism negative), Deisenroth Lab (AID 2284029)
# How it was run: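 Chemicals (0.002 - 200 uM, 10 points) incubated 2 h with alginate-water microspheres (no S9), then medium moved onto VM7Luc4E2 cells for 24 h. Viability by protease-substrate cleavage to fluorescent probe; bidirectional fitting.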
structure (smiles),measurement,setting,value
O=C(O)C(F)(F)C(F)(F)C(F)(F)C(F)(F)C(F)(F)C(F)(F)C(F)(F)C(F)(F)C(F)(F)C(F)(F)F,outcome,[1],inactive
same,outcome,[2],inactive
same,outcome,[3],inactive
CC(C)OC(=O)Nc1ccccc1,AC50,[4],17 µM (active)
same,AC50,[5],17.4 µM (active)
NNC(=S)NN,outcome,[4],inactive
same,outcome,[6],inactive
same,outcome,[5],inactive
same,outcome,[7],inactive
same,outcome,[8],inactive
O=C(O)C(F)(F)C(F)(F)C(F)(F)C(F)(F)C(F)(F)C(F)(F)F,outcome,[1],inactive
same,outcome,[2],inactive
same,outcome,[7],inactive
CCCCCCCCSC(=O)Oc1cc(Cl)nnc1-c1ccccc1,outcome,[4],inactive
same,outcome,[6],inactive
same,outcome,[5],inactive
same,outcome,[7],inactive
same,outcome,[8],inactive
CC(=O)c1cc(C(C)(C)C)cc2c1CCC2(C)C,outcome,[4],inactive
same,outcome,[6],inactive
same,outcome,[5],inactive
same,outcome,[7],inactive
same,outcome,[8],inactive
O=C(NCO)NCO,outcome,[4],inactive
same,outcome,[6],inactive
same,outcome,[5],inactive
same,outcome,[8],inactive
C[C@@H]1C[C@@H]([C@H](O)CC2CC(=O)NC(=O)C2)C(=O)[C@@H](C)C1,AC50,[6],28.5 µM (active)
same,outcome,[7],inactive
O=S(=O)(c1ccc(Cl)cc1)c1ccc(Cl)cc1,outcome,[4],inactive
same,outcome,[5],inactive
same,outcome,[7],inactive
same,outcome,[8],inactive
COc1ccc(C=O)cc1,outcome,[4],inactive
same,outcome,[6],inactive
same,outcome,[5],inactive
same,outcome,[7],inactive
same,outcome,[8],inactive
CCC(=O)C(CC(C)N(C)C)(c1ccccc1)c1ccccc1 (stereo unspecified),AC50,[1],3.42 µM (active)
same,AC50,[2],7.25 µM (active)
same,AC50,[3],3.55 µM (active)
O=C1CCCN1,outcome,[4],inactive
same,outcome,[6],inactive
same,outcome,[5],inactive
same,outcome,[7],inactive
same,outcome,[8],inactive
Cn1sc(Cl)cc1=O,AC50,[1],8.69 µM (active)
same,AC50,[2],4.02 µM (active)
same,AC50,[3],4.47 µM (active)
O=C(OC1CCCCC1)c1ccccc1C(=O)OC1CCCCC1,outcome,[9],inactive
same,outcome,[10],inactive
C=C(C)C(=O)[O][Sn]([CH2]CCC)([CH2]CCC)[CH2]CCC,AC50,[1],0.00431 µM (active)
same,AC50,[2],0.0389 µM (active)
same,AC50,[3],0.0266 µM (active)
c1cc[c]([Hg][c]2ccccc2)cc1,outcome,[5],inactive
same,outcome,[7],inactive
same,AC50,[8],365 nM (active)
CNC(=O)O/N=C/C(C)(C)S(C)=O (stereo unspecified),outcome,[4],inactive
same,outcome,[5],inactive
same,outcome,[8],inactive
Oc1cccc2cccnc12,outcome,[6],inactive
same,outcome,[7],inactive
ClC1(Cl)C2(Cl)C3(Cl)C4(Cl)C(Cl)(Cl)C5(Cl)C3(Cl)C1(Cl)C5(Cl)C24Cl (stereo unspecified),outcome,[1],inactive
same,AC50,[2],3.9 µM (active)
same,AC50,[3],2.07 µM (active)
[O-][Cl+2]([O-])O,outcome,[4],inactive
same,outcome,[5],inactive
same,outcome,[7],inactive
same,outcome,[8],inactive
CNC,outcome,[4],inactive
same,outcome,[6],inactive
same,outcome,[5],inactive
same,outcome,[7],inactive
same,outcome,[8],inactive
Cc1ccc(N)cc1Cl,outcome,[4],inactive
same,outcome,[6],inactive
same,outcome,[5],inactive
same,outcome,[8],inactive
COP(=O)(OC)O/C(=C\Cl)c1cc(Cl)c(Cl)cc1Cl,outcome,[1],inactive
same,outcome,[2],inactive
same,AC50,[6],100 µM (active)
same,outcome,[5],inactive
same,AC50,[7],100 µM (active)
same,AC50,[3],78.5 µM (active) and 51.5 µM (active)
same,outcome,[8],inactive
CC(C)(c1ccccc1)c1ccc(O)c(C(C)(C)c2ccccc2)c1,AC50,[6],93.9 µM (active)
same,AC50,[7],64.6 µM (active)
same,outcome,[8],inactive
O=C1C2(Cl)C3(Cl)C4(Cl)C(Cl)(Cl)C5(Cl)C3(Cl)C1(Cl)C5(Cl)C24Cl (stereo unspecified),AC50,[1],3.94 µM (active)
same,AC50,[2],4.18 µM (active)
same,AC50,[3],4.58 µM (active)
CCC(C)(C)c1ccc(O)c(C(C)(C)CC)c1,AC50,[6],102 µM (active)
same,AC50,[7],75 µM (active)
same,outcome,[8],inactive
CC(=O)[O][Hg][c]1ccccc1,AC50,[1],0.00554 µM (active)
same,AC50,[2],0.0114 µM (active)
same,AC50,[6],66.1 µM (active)
same,AC50,[7],46.3 µM (active)
same,AC50,[3],0.0146 µM (active)
same,outcome,[8],inactive
CC(=O)C=C(C)C,outcome,[4],inactive
same,outcome,[6],inactive
same,outcome,[5],inactive
same,outcome,[7],inactive
same,outcome,[8],inactive
O=C(Cc1ccccc1)c1ccccc1,AC50,[4],112 µM (active)
same,outcome,[6],inactive
same,AC50,[5],72 µM (active)
same,outcome,[7],inactive
same,outcome,[8],inactive
NC(=O)O,outcome,[4],inactive
same,outcome,[6],inactive
same,outcome,[5],inactive
same,outcome,[7],inactive
same,outcome,[8],inactive
CC1(C)CCC(Cc2ccc(Cl)cc2)C1(O)Cn1cncn1 (stereo unspecified),AC50,[6],120 µM (active)
same,AC50,[7],119 µM (active)
same,outcome,[8],inactive
COP(=O)(OC)OC,outcome,[4],inactive
same,outcome,[5],inactive
same,outcome,[8],inactive
CCOP(=S)(OCC)SCSP(=S)(OCC)OCC,AC50,[4],13.4 µM (active)
same,outcome,[6],inactive
same,AC50,[5],10.3 µM (active)
same,outcome,[7],inactive
same,outcome,[8],inactive
OCC(O)CCl (stereo unspecified),AC50,[4],0.555 µM (active)
same,outcome,[6],inactive
same,AC50,[5],0.124 µM (active)
same,AC50,[8],2.81 nM (active)
O=C1C(Cl)=C(Cl)C(=O)c2ccccc21,AC50,[6],163 µM (active)
same,AC50,[7],189 µM (active)
same,outcome,[8],inactive
C=C(C)C#N,outcome,[4],inactive
same,outcome,[6],inactive
same,outcome,[5],inactive
same,outcome,[8],inactive
CCOC(=O)Nc1cccc(OC(=O)Nc2ccccc2)c1,outcome,[4],inactive
same,outcome,[5],inactive
same,outcome,[8],inactive
CC(C)(C)c1cc(O)ccc1O,AC50,[4],0.000221 µM (active)
same,outcome,[1],inactive
same,AC50,[2],10 µM (active)
same,AC50,[6],137 µM (active)
same,AC50,[5],0.000233 µM (active)
same,AC50,[7],100 µM (active)
same,AC50,[3],6.05 µM (active)
same,AC50,[8],30700 nM (active)
ClC(Cl)=C(Cl)C(Cl)=C(Cl)Cl,outcome,[4],inactive
same,outcome,[6],inactive
same,outcome,[5],inactive
same,outcome,[7],inactive
same,outcome,[8],inactive
CCOP(=S)(OCC)Oc1nc(Cl)c(Cl)cc1Cl,AC50,[1],13.3 µM (active) and 2.98 µM (active) and 12 µM (active)
same,AC50,[2],23.3 µM (active) and 15 µM (active) and 21.4 µM (active)
same,AC50,[3],22.5 µM (active) and 6.77 µM (active) and 22.1 µM (active)
